In all, about 5,500 compounds went through this assay and about 2,000 (36%) were called active. Not shown: some 18% with an inconclusive outcome. No stated cut-off is given here; in the data, active means normalized growth mostly below about 0.91 (no sharp cut-off); inconclusive means no clear call, values can overlap the other calls; inactive means mostly above about 0.92. Some of the results follow.
Assay: chemical genetic growth profiling, strain panel (AID 1159580);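 further: tested at 20 µM; growth read once vehicle control cultures reached saturation at 30 °C; 1 = growth at the plate median or of vehicle wells; lower values mean less growth of the strain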
Details: growth OD

Measured: normalized growth

Oc1ccc(Cl)cc1
inactive: S. cerevisiae deletion strains, locus YJR075W, strain HOC1, active compounds read low 0.993 | S. cerevisiae deletion strains, locus YKL009W, strain mrt4, active compounds read low 0.972 | S. cerevisiae deletion strains, locus YKL068W, active compounds read low 0.985 | S. cerevisiae deletion strains, locus YKL085W, strain MDH1 (second series), active compounds read low 0.978 | S. cerevisiae deletion strains, locus YKL085W, strain MDH1, active compounds read low 0.978 | S. cerevisiae deletion strains, locus YKL160W, strain elf1, active compounds read low 1.03 | S. cerevisiae deletion strains, locus YKL190W, strain CNB1, active compounds read low 0.993 | S. cerevisiae deletion strains, locus YKR001C, strain vps1, active compounds read low 0.996 | S. cerevisiae deletion strains, locus YKR026C, strain gcn3, active compounds read low 1.02 | S. cerevisiae deletion strains, locus YKR091W, strain srl3, active compounds read low 1.01 | S. cerevisiae deletion strains, locus YLL001W, strain dnm1, active compounds read low 1.02 | S. cerevisiae deletion strains, locus YLL026W, active compounds read low 1.02 | S. cerevisiae deletion strains, locus YLL041C, strain sdh2, active compounds read low 1.01 | S. cerevisiae deletion strains, locus YLR027C, strain aat2, active compounds read low 0.999 | S. cerevisiae deletion strains, locus YLR039C, strain RIC1, active compounds read low 0.983 | S. cerevisiae deletion strains, locus YLR058C, strain SHM2, active compounds read low 0.989 | S. cerevisiae deletion strains, locus YLR102C, strain apc9, active compounds read low 0.976 | S. cerevisiae deletion strains, locus YLR113W, strain HOG1, active compounds read low 1 | S. cerevisiae deletion strains, locus YLR221C, strain rsa3, active compounds read low 1.01 | S. cerevisiae deletion strains, locus YLR258W, strain gsy2, active compounds read low 1 | S. cerevisiae deletion strains, locus YLR262C, strain YPT6 (second series), active compounds read low 1.02 | S. cerevisiae deletion strains, locus YLR262C, strain YPT6, active compounds read low 0.986 | S. cerevisiae deletion strains, locus YLR268W, strain sec22, active compounds read low 0.93 | S. cerevisiae deletion strains, locus YLR320W, strain mms22, active compounds read low 1.03 | S. cerevisiae deletion strains, locus YLR330W, strain CHS5, active compounds read low 0.99 | S. cerevisiae deletion strains, locus YLR342W, strain FKS1 (second series), active compounds read low 0.995 | S. cerevisiae deletion strains, locus YLR342W, strain FKS1, active compounds read low 1.01 | S. cerevisiae deletion strains, locus YLR357W, strain rsc2, active compounds read low 1.04 | S. cerevisiae deletion strains, locus YLR370C, strain arc18, active compounds read low 1.01 | S. cerevisiae deletion strains, locus YLR371W, strain rom2, active compounds read low 0.962 | S. cerevisiae deletion strains, locus YLR384C, strain iki3, active compounds read low 1.01 | S. cerevisiae deletion strains, locus YLR418C, strain cdc73, active compounds read low 0.986 | S. cerevisiae deletion strains, locus YML016C, strain PPZ1, active compounds read low 0.99 | S. cerevisiae deletion strains, locus YML032C, strain rad52, active compounds read low 0.963 | S. cerevisiae deletion strains, locus YML120C, strain ndi1, active compounds read low 1.01 | S. cerevisiae deletion strains, locus YML124C, strain tub3, active compounds read low 0.975 | S. cerevisiae deletion strains, locus YMR058W, strain fet3, active compounds read low 1.01 | S. cerevisiae deletion strains, locus YMR078C, strain ctf18, active compounds read low 0.968 | S. cerevisiae deletion strains, locus YMR125W, strain sto1, active compounds read low 1.01 | S. cerevisiae deletion strains, locus YMR129W, active compounds read low 1.01 | S. cerevisiae deletion strains, locus YMR205C, strain PFK2, active compounds read low 1.03 | S. cerevisiae deletion strains, locus YMR223W, strain ubp8, active compounds read low 1 | S. cerevisiae deletion strains, locus YMR231W, strain pep5, active compounds read low 1.01 | S. cerevisiae deletion strains, locus YMR307W, strain GAS1, active compounds read low 1 | S. cerevisiae deletion strains, locus YNL067W, strain RPL9B, active compounds read low 0.996 | S. cerevisiae deletion strains, locus YNL071W, strain lat1, active compounds read low 1.01 | S. cerevisiae deletion strains, locus YNL128W, strain TEP1, active compounds read low 0.978 | S. cerevisiae deletion strains, locus YNL153C, strain GIM3, active compounds read low 1 | S. cerevisiae deletion strains, locus YNL183C, strain NPR1, active compounds read low 0.941 | S. cerevisiae deletion strains, locus YNL209W, strain ssb2, active compounds read low 1 | S. cerevisiae deletion strains, locus YNL233W, strain BNI4, active compounds read low 0.988 | S. cerevisiae deletion strains, locus YNL248C, strain rpa49, active compounds read low 1 | S. cerevisiae deletion strains, locus YNL250W, strain rad50, active compounds read low 0.97 | S. cerevisiae deletion strains, locus YNL271C, strain bni1, active compounds read low 0.975 | S. cerevisiae deletion strains, locus YNL298W, strain CLA4, active compounds read low 0.971 | S. cerevisiae deletion strains, locus YNL307C, strain MCK1, active compounds read low 0.968 | S. cerevisiae deletion strains, locus YNL322C, strain KRE1 (second series), active compounds read low 1.02 | S. cerevisiae deletion strains, locus YNL322C, strain KRE1, active compounds read low 0.992 | S. cerevisiae deletion strains, locus YNR049C, strain mso1, active compounds read low 1.01 | S. cerevisiae deletion strains, locus YNR052C, strain pop2, active compounds read low 0.973 | S. cerevisiae deletion strains, locus YOL006C, strain TOP1, active compounds read low 1.03 | S. cerevisiae deletion strains, locus YOL012C, strain htz1 0.904 | S. cerevisiae deletion strains, locus YOL147C, strain pex11, active compounds read low 0.986 | S. cerevisiae deletion strains, locus YOR001W, strain rrp6, active compounds read low 0.972 | S. cerevisiae deletion strains, locus YOR061W, strain CKA2, active compounds read low 0.98 | S. cerevisiae deletion strains, locus YOR069W, strain VPS5, active compounds read low 0.989 | S. cerevisiae deletion strains, locus YOR070C, strain gyp1, active compounds read low 1 | S. cerevisiae deletion strains, locus YOR080W, strain dia2, active compounds read low 1.01 | S. cerevisiae deletion strains, locus YOR083W, strain WHI5, active compounds read low 1.02 | S. cerevisiae deletion strains, locus YOR106W, strain vam3, active compounds read low 1.02 | S. cerevisiae deletion strains, locus YOR136W, strain idh2, active compounds read low 0.98 | S. cerevisiae deletion strains, locus YOR144C, strain elg1, active compounds read low 0.978 | S. cerevisiae deletion strains, locus YOR184W, strain ser1, active compounds read low 0.961 | S. cerevisiae deletion strains, locus YOR231W, strain MKK1, active compounds read low 0.979 | S. cerevisiae deletion strains, locus YOR265W, strain rbl2, active compounds read low 1.02 | S. cerevisiae deletion strains, locus YOR270C, strain vph1, active compounds read low 1.02 | S. cerevisiae deletion strains, locus YOR290C, strain snf2, active compounds read low 0.999 | S. cerevisiae deletion strains, locus YOR316C, strain cot1, active compounds read low 0.974 | S. cerevisiae deletion strains, locus YPL051W, strain arl3, active compounds read low 1.01 | S. cerevisiae deletion strains, locus YPL078C, strain atp4, active compounds read low 1.01 | S. cerevisiae deletion strains, locus YPL106C, strain sse1, active compounds read low 1.04 | S. cerevisiae deletion strains, locus YPL240C, strain hsp82, active compounds read low 1.01 | S. cerevisiae deletion strains, locus YPL241C, strain CIN2, active compounds read low 0.997 | S. cerevisiae deletion strains, locus YPL256C, strain CLN2, active compounds read low 0.978 | S. cerevisiae deletion strains, locus YPR119W, strain clb2, active compounds read low 0.98 | S. cerevisiae deletion strains, locus YPR141C, strain kar3, active compounds read low 0.976 | S. cerevisiae deletion strains, locus YPR163C, strain tif3, active compounds read low 0.983 | S. cerevisiae deletion strains, locus YPR167C, strain met16, active compounds read low 0.974 | S. cerevisiae deletion strains, strain wtn01, active compounds read low 0.971 | S. cerevisiae strains, strain wild type, active compounds read low 0.995

Reference: PubChem BioAssay AID1159580 (chemical genetic matrix, 2015)
